According to PubChem BioAssay AID1159580 (chemical genetic matrix, 2015):
About 2,000 (36%) of roughly 5,500 compounds were called active. Not shown: some 18% with an inconclusive outcome. No stated cut-off is given here; in the data, active means normalized growth mostly below about 0.91 (no sharp cut-off); inconclusive means no clear call, values can overlap the other calls; inactive means mostly above about 0.92. The list shows a part of the results.

Assay: chemical genetic growth profiling, strain panel (AID 1159580);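 further: tested at 20 µM; growth read once vehicle control cultures reached saturation at 30 °C; 1 = growth at the plate median or of vehicle wells; lower values mean less growth of the strain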
Details: growth OD

Measured: normalized growth

CC1(C)C(=O)[C@@H]2C[C@@]3(O)C4=CC(=O)O[C@@H](c5ccoc5)[C@]4(C)CCC3[C@@](C)(C2=O)[C@H]1CC(=O)O (some centres not stated)
inactive: S. cerevisiae deletion strains, locus YJR066W, strain TOR1, active compounds read low 0.941 | S. cerevisiae deletion strains, locus YKL009W, strain mrt4, active compounds read low 0.998 | S. cerevisiae deletion strains, locus YKL068W, active compounds read low 1 | S. cerevisiae deletion strains, locus YKL085W, strain MDH1 (second series), active compounds read low 0.99 | S. cerevisiae deletion strains, locus YKL085W, strain MDH1, active compounds read low 0.99 | S. cerevisiae deletion strains, locus YKL160W, strain elf1, active compounds read low 1.01 | S. cerevisiae deletion strains, locus YKR001C, strain vps1, active compounds read low 0.992 | S. cerevisiae deletion strains, locus YKR026C, strain gcn3, active compounds read low 1.01 | S. cerevisiae deletion strains, locus YKR091W, strain srl3, active compounds read low 1 | S. cerevisiae deletion strains, locus YLL001W, strain dnm1, active compounds read low 1.01 | S. cerevisiae deletion strains, locus YLL026W, active compounds read low 1.01 | S. cerevisiae deletion strains, locus YLL041C, strain sdh2, active compounds read low 1.01 | S. cerevisiae deletion strains, locus YLR027C, strain aat2, active compounds read low 1.01 | S. cerevisiae deletion strains, locus YLR039C, strain RIC1, active compounds read low 1.1 | S. cerevisiae deletion strains, locus YLR058C, strain SHM2, active compounds read low 1.01 | S. cerevisiae deletion strains, locus YLR102C, strain apc9, active compounds read low 0.997 | S. cerevisiae deletion strains, locus YLR113W, strain HOG1, active compounds read low 0.986 | S. cerevisiae deletion strains, locus YLR221C, strain rsa3, active compounds read low 1.01 | S. cerevisiae deletion strains, locus YLR258W, strain gsy2, active compounds read low 0.996 | S. cerevisiae deletion strains, locus YLR262C, strain YPT6 (second series), active compounds read low 1.01 | S. cerevisiae deletion strains, locus YLR262C, strain YPT6, active compounds read low 1.08 | S. cerevisiae deletion strains, locus YLR268W, strain sec22, active compounds read low 1 | S. cerevisiae deletion strains, locus YLR320W, strain mms22, active compounds read low 0.995 | S. cerevisiae deletion strains, locus YLR330W, strain CHS5, active compounds read low 1 | S. cerevisiae deletion strains, locus YLR342W, strain FKS1, active compounds read low 0.997 | S. cerevisiae deletion strains, locus YLR357W, strain rsc2, active compounds read low 1 | S. cerevisiae deletion strains, locus YLR370C, strain arc18, active compounds read low 1.01 | S. cerevisiae deletion strains, locus YLR371W, strain rom2, active compounds read low 1.01 | S. cerevisiae deletion strains, locus YLR384C, strain iki3, active compounds read low 0.992 | S. cerevisiae deletion strains, locus YLR418C, strain cdc73, active compounds read low 1 | S. cerevisiae deletion strains, locus YML016C, strain PPZ1, active compounds read low 1 | S. cerevisiae deletion strains, locus YML032C, strain rad52, active compounds read low 0.983 | S. cerevisiae deletion strains, locus YML120C, strain ndi1, active compounds read low 1.02 | S. cerevisiae deletion strains, locus YML124C, strain tub3, active compounds read low 1 | S. cerevisiae deletion strains, locus YMR058W, strain fet3, active compounds read low 1.02 | S. cerevisiae deletion strains, locus YMR078C, strain ctf18, active compounds read low 0.985 | S. cerevisiae deletion strains, locus YMR125W, strain sto1, active compounds read low 0.997 | S. cerevisiae deletion strains, locus YMR129W, active compounds read low 1 | S. cerevisiae deletion strains, locus YMR205C, strain PFK2, active compounds read low 0.999 | S. cerevisiae deletion strains, locus YMR223W, strain ubp8, active compounds read low 0.99 | S. cerevisiae deletion strains, locus YMR231W, strain pep5, active compounds read low 0.976 | S. cerevisiae deletion strains, locus YMR263W, strain SAP30, active compounds read low 1.02 | S. cerevisiae deletion strains, locus YMR307W, strain GAS1, active compounds read low 1.06 | S. cerevisiae deletion strains, locus YNL067W, strain RPL9B, active compounds read low 1 | S. cerevisiae deletion strains, locus YNL071W, strain lat1, active compounds read low 1.01 | S. cerevisiae deletion strains, locus YNL128W, strain TEP1, active compounds read low 1.02 | S. cerevisiae deletion strains, locus YNL183C, strain NPR1, active compounds read low 0.946 | S. cerevisiae deletion strains, locus YNL209W, strain ssb2, active compounds read low 1.03 | S. cerevisiae deletion strains, locus YNL233W, strain BNI4, active compounds read low 1.02 | S. cerevisiae deletion strains, locus YNL248C, strain rpa49, active compounds read low 1.02 | S. cerevisiae deletion strains, locus YNL250W, strain rad50, active compounds read low 1 | S. cerevisiae deletion strains, locus YNL271C, strain bni1, active compounds read low 1 | S. cerevisiae deletion strains, locus YNL298W, strain CLA4, active compounds read low 0.977 | S. cerevisiae deletion strains, locus YNL307C, strain MCK1, active compounds read low 0.99 | S. cerevisiae deletion strains, locus YNL322C, strain KRE1 (second series), active compounds read low 0.999 | S. cerevisiae deletion strains, locus YNR049C, strain mso1, active compounds read low 0.999 | S. cerevisiae deletion strains, locus YNR052C, strain pop2, active compounds read low 0.984 | S. cerevisiae deletion strains, locus YOL006C, strain TOP1, active compounds read low 1.09 | S. cerevisiae deletion strains, locus YOL012C, strain htz1 0.886 | S. cerevisiae deletion strains, locus YOL147C, strain pex11, active compounds read low 0.995 | S. cerevisiae deletion strains, locus YOR001W, strain rrp6, active compounds read low 1.03 | S. cerevisiae deletion strains, locus YOR061W, strain CKA2, active compounds read low 1.01 | S. cerevisiae deletion strains, locus YOR069W, strain VPS5, active compounds read low 1.01 | S. cerevisiae deletion strains, locus YOR070C, strain gyp1, active compounds read low 1.01 | S. cerevisiae deletion strains, locus YOR080W, strain dia2, active compounds read low 1 | S. cerevisiae deletion strains, locus YOR083W, strain WHI5, active compounds read low 1 | S. cerevisiae deletion strains, locus YOR106W, strain vam3, active compounds read low 1.01 | S. cerevisiae deletion strains, locus YOR136W, strain idh2, active compounds read low 0.989 | S. cerevisiae deletion strains, locus YOR144C, strain elg1, active compounds read low 0.989 | S. cerevisiae deletion strains, locus YOR184W, strain ser1, active compounds read low 1.01 | S. cerevisiae deletion strains, locus YOR231W, strain MKK1, active compounds read low 0.998 | S. cerevisiae deletion strains, locus YOR265W, strain rbl2, active compounds read low 1.02 | S. cerevisiae deletion strains, locus YOR270C, strain vph1, active compounds read low 1.06 | S. cerevisiae deletion strains, locus YOR290C, strain snf2, active compounds read low 1.01 | S. cerevisiae deletion strains, locus YOR316C, strain cot1, active compounds read low 0.994 | S. cerevisiae deletion strains, locus YPL051W, strain arl3, active compounds read low 1.05 | S. cerevisiae deletion strains, locus YPL078C, strain atp4, active compounds read low 1.01 | S. cerevisiae deletion strains, locus YPL106C, strain sse1, active compounds read low 1.04 | S. cerevisiae deletion strains, locus YPL240C, strain hsp82, active compounds read low 1.01 | S. cerevisiae deletion strains, locus YPL241C, strain CIN2, active compounds read low 1.01 | S. cerevisiae deletion strains, locus YPL256C, strain CLN2, active compounds read low 0.984 | S. cerevisiae deletion strains, locus YPR119W, strain clb2, active compounds read low 0.991 | S. cerevisiae deletion strains, locus YPR141C, strain kar3, active compounds read low 1.01 | S. cerevisiae deletion strains, locus YPR163C, strain tif3, active compounds read low 0.99 | S. cerevisiae deletion strains, locus YPR167C, strain met16, active compounds read low 1 | S. cerevisiae deletion strains, strain wtn01, active compounds read low 1.01 | S. cerevisiae strains, strain wild type, active compounds read low 1.01
